The source made the active and inactive calls. Unless noted, no rule for the calls is given here.
Key:
[1] = A549 cell viability effects, profiling panel, calcein-AM fluorescence, 48 h, basal (AID 1162); conditions: higher = more signal; also: test concentration not given here
[2] = adipocyte viability effects, profiling panel, cell-based, 3T3-L1 adipocytes, calcein-AM fluorescence, 48 h, basal (AID 1163); conditions: 3T3-L1 adipocytes viability, higher = more signal; also: test concentration not given here
[3] = HepG2 cell viability effects, profiling panel, calcein-AM fluorescence, 48 h, basal (AID 1164); conditions: higher = more signal; also: test concentration not given here
[4] = MM1S cell viability effects, profiling panel, calcein-AM fluorescence, 48 h, basal (AID 1165); conditions: higher = more signal;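 also: viability of MM1S multiple myeloma cells under basal unstimulated conditions; test concentration not given here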
[5] = basal RPMI8226 viability, no added stimulus, profiling panel, cell-based, calcein-AM fluorescence, 48 h, PK04 Diversity Set (AID 1166); conditions: RPMI8226 myeloma viability, higher = more signal;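 also: cells grown under basal conditions without added stimulus; test concentration not given here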
[6] = basal HepG2 mitochondrial membrane potential changes, profiling panel, cell-based, JC-1 fluorescence, 24 h, 100 nL compound (AID 1167); conditions: higher = more signal; also: test concentration not given here
[7] = basal 3T3-L1 adipocyte mitochondrial potential changes, profiling panel, cell-based, JC-1 fluorescence, 3T3-L1 adipocytes, 24 h, 100 nL compound (AID 1168); conditions: JC-1 mitochondrial fluorescence, higher = more signal, called active from +8 up or from −8 down; also: test concentration not given here
[8] = basal RPMI8226 mitochondrial membrane potential changes, profiling panel, cell-based, JC-1 fluorescence, 24 h, 100 nL compound (AID 1169); conditions: RPMI8226 myeloma, JC-1 mitochondrial potential fluorescence, higher = more signal; also: test concentration not given here
[9] = basal MM1S mitochondrial membrane potential changes, profiling panel, cell-based, JC-1 fluorescence, 24 h, 100 nL compound (AID 1170); conditions: higher = more signal; also: test concentration not given here
[10] = A549 lung cancer cell viability effects, profiling panel, resazurin fluorescence, 24 h, PK04 Diversity Set (AID 1171); conditions: higher = more signal, called active from +8 up or from −8 down; also: test concentration not given here
[11] = HepG2 liver cancer cell viability effects, profiling panel, resazurin fluorescence, 24 h, PK04 Diversity Set (AID 1172); conditions: higher = more signal; also: test concentration not given here
[12] = basal S. cerevisiae growth modulation, no modifier, primary screen, OD600, strain BY4716, 24 h, basal condition (AID 1173); conditions: OD600, 24 h, higher = more signal, called active from +8 up or from −8 down
[13] = MM1S myeloma cell viability, profiling panel, resazurin fluorescence, basal, 24 h, PK04 Diversity Set (AID 1174); conditions: higher = more signal, called active from +8 up or from −8 down;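 also: MM1S multiple myeloma cell line; test concentration not given here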
[14] = biological target: Dihydroorotate dehydrogenase (quinone), mitochondrial (Plasmodium falciparum (isolate 3D7)) (UniProt Q08210); test: PfDHODH enzyme inhibitors, primary screen, biochemical, C-terminal His tag, absorbance 600 nm (AID 1175); conditions: DCIP absorbance 600 nm, higher = more signal, called active from +8 up or from −8 down;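 also: recombinant parasite enzyme with a five histidine tag at its C terminus; test concentration not given here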
[15] = P. aeruginosa biofilm formation inhibitors, primary screen, strain PAO1, LB-PBS medium, absorbance 600 nm (AID 1176); also: test concentration not given here; conditions: P. aeruginosa PAO1 growth/biofilm, A600, 12 h; higher = more signal
[16] = S. cerevisiae RM11-1a growth modifiers, primary screen, strain RM11-1a, OD600, basal, 24 h (AID 1177); conditions: OD600, 24 h, higher = more signal, called active from +8 up or from −8 down;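 also: cultures grown under basal conditions with no added stressor; test concentration not given here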
[17] = E. coli acrAB mutant growth effects, primary screen, E. coli filamentation inducers, strain DRC39, OD650, 24 h (AID 1178); conditions: higher = more signal, called active from +8 up or from −8 down;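 also: growth measured as culture turbidity by optical density at 650 nm; test concentration not given here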
[18] = E. coli acrAB mutant growth effects, primary screen, E. coli filamentation inducers, strain DRC39, OD650, 48 h (AID 1179);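 also: screen aims at cell division blockers that make cells filament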; conditions: E. coli DRC39 delta-acrAB growth, higher = more signal, called active from +8 up or from −8 down
[19] = RPMI8226 myeloma cell viability, profiling panel, resazurin fluorescence, basal, 24 h, PK04 Diversity Set (AID 1180); conditions: higher = more signal;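 also: RPMI8826 multiple myeloma cell line at 5000 cells per well; test concentration not given here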
[20] = biological target: E3 ubiquitin-protein ligase XIAP (Homo sapiens) (UniProt P98170); test: XIAP binders, primary screen, biophysical, small-molecule microarray, fluorescence 635 nm (AID 1181); conditions: small-molecule microarray binding, higher = more signal;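 also: score merges 667 nm emission and signal to noise over triplicate slides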
E3 ubiquitin-protein ligase XIAP (Homo sapiens), sequence (P98170 whole entry, looked up): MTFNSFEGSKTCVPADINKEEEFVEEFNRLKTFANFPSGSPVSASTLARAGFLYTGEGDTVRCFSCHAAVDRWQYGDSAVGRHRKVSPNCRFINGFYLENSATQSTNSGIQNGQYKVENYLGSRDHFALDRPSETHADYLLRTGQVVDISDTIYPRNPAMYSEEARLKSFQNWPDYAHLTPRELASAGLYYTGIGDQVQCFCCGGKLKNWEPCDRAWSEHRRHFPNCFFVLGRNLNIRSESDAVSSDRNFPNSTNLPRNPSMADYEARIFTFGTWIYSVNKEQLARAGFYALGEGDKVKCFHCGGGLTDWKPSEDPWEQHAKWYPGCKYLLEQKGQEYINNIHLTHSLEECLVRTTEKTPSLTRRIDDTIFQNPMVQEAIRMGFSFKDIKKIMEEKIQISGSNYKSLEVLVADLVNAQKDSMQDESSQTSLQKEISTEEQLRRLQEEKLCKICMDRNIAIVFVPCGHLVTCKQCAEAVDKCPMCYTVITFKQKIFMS

Dihydroorotate dehydrogenase (quinone), mitochondrial (Plasmodium falciparum (isolate 3D7)), sequence (Q08210 whole entry, looked up): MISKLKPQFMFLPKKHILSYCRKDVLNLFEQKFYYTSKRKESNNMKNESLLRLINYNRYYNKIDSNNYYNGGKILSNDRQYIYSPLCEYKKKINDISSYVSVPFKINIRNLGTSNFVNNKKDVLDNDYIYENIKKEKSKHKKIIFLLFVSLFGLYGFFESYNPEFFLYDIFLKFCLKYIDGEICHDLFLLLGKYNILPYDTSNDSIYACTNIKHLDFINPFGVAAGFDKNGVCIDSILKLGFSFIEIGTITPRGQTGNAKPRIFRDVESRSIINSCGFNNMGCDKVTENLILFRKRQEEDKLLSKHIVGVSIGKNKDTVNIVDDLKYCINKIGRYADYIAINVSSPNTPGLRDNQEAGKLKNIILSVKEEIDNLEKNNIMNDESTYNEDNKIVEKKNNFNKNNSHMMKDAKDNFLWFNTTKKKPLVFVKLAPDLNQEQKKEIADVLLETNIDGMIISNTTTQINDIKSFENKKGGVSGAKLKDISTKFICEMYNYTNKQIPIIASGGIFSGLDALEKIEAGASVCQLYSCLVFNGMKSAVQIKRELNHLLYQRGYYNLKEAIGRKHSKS

| SMILES | z-score [1] | z-score [2] | z-score [3] | z-score [4] | z-score [5] | z-score [6] | z-score [7] | z-score [8] | z-score [9] | z-score [10] | z-score [11] | z-score [12] | z-score [13] | composite z-score [14] | z-score [15] | z-score [16] | z-score [17] | z-score [18] | z-score [19] | composite z-score [20] |
| --- | --- | --- | --- | --- | --- | --- | --- | --- | --- | --- | --- | --- | --- | --- | --- | --- | --- | --- | --- | --- |
| COCCOC(=O)N1C(=O)[C@@]2(c3cc(C#CC4(O)CCCCCC4)ccc31)[C@H](C(=O)N1CCN(c3ncccn3)CC1)[C@H]1C(=O)O[C@H](c3ccccc3)[C@H](c3ccccc3)N1[C@@H]2c1ccccc1OCCO | -0.118 | 0.481 | -0.594 | -0.483 | -1.98 | -0.151 | 0.909 (inactive) | -0.288 | -0.589 | -0.0171 (inactive) | 0.212 | 2.67 (inactive) | -0.194 (inactive) | 0.97 (inactive) | 2.12 (inactive) | 3.05 (inactive) | -0.322 (inactive) | -0.473 (inactive) | 0.177 | -0.068 |
| COCCOC(=O)N1C(=O)[C@@]2(c3cc(C#Cc4ccc(OC)cc4)ccc31)[C@H](c1ccc(OCCO)cc1)N1[C@H](c3ccccc3)[C@H](c3ccccc3)OC(=O)[C@H]1[C@@H]2C(=O)Nc1nc2ccccc2s1 | -0.922 | 0.829 | -1.26 | -0.569 | -1.26 | -2.86 | 3.99 (inactive) | -0.735 | -1.13 | -0.285 (inactive) | 1.62 | 1.21 (inactive) | -0.606 (inactive) | -1 (inactive) | 1.5 (inactive) | 1.56 (inactive) | 0.0318 (inactive) | -0.389 (inactive) | 0.46 | 0.259 |
| O=c1cccc(-c2ccco2)o1 | -0.69 | 0.474 | 0.219 | 0.0393 | -0.159 | -0.79 | 1.1 (inactive) | 0.773 | -0.605 | -0.214 (inactive) | -0.675 | -0.216 (inactive) | 0.0232 (inactive) | -1.85 (inactive) | 0.092 (inactive) | -0.231 (inactive) | -0.644 (inactive) | -0.338 (inactive) | -0.258 | -0.179 |
| CC(=O)NCCCC[C@@H]1NC(=O)[C@H]2C[C@@H](C(=O)NCCCCCNC(=O)CS)[C@@H](c3cccc(OCCO)c3)N2C1=O | -0.227 | -0.146 | 0.0877 | 0.0637 | -0.433 | 1.09 | -0.286 (inactive) | -0.428 | 0.0573 | -0.496 (inactive) | -0.223 | 0.332 (inactive) | -0.0374 (inactive) | 0.657 (inactive) | 0.559 (inactive) | -0.39 (inactive) | -0.0744 (inactive) | 0.382 (inactive) | -0.653 | 2.75 |
| [N-]=[N+]=NC[C@H](Cc1ccccc1)NC(=O)c1ccccc1 | 0.431 | 0.474 | 0.611 | 0.357 | 0.661 | 0.581 | 0.219 (inactive) | -0.0299 | 0.171 | 1.19 (inactive) | 0.198 | -3.7 (inactive) | 1.46 (inactive) | -0.178 (inactive) | -0.382 (inactive) | -0.401 (inactive) | 0.487 (inactive) | 0.352 (inactive) | 0.839 | -0.394 |
| CCCCCN1CC=CC23O[C@@H]4C=CCOC(=O)[C@@H]4[C@H]2C(=O)N(CCO)[C@@H]3C1=O (stereo not given in full) | -0.479 | -0.609 | 0.0249 | 0.687 | -0.285 | -0.607 | 0.561 (inactive) | 0.174 | -0.15 | -0.0273 (inactive) | 0.815 | 0.201 (inactive) | 0.0974 (inactive) | -0.693 (inactive) | 0.398 (inactive) | -0.454 (inactive) | -0.0666 (inactive) | -0.193 (inactive) | 0.229 | 0.307 |
| O=C1C2C=CC(C(O)c3ccco3)N(Nc3ccccc3)C2C(=O)N1c1ccccc1 (stereo not given) | 0.133 | -1.03 | 0.473 | 0.249 | 0.458 | -0.45 | 0.255 (inactive) | -0.364 | -0.267 | 0.649 (inactive) | 0.875 | -0.633 (inactive) | -0.321 (inactive) | 1.05 (inactive) | -0.283 (inactive) | 0.829 (inactive) | -0.706 (inactive) | 0.154 (inactive) | 0.628 | -0.0264 |
| COc1cc(NN2C(C(O)c3ccc(I)cc3)C=CC3C(=O)N(c4ccccc4)C(=O)C32)cc(OC)c1OC (stereo not given) | -0.844 | -0.294 | -0.683 | -0.344 | -1.4 | -1.14 | -1.46 (inactive) | -0.786 | -1.4 | -0.749 (inactive) | -1.35 | 0.645 (inactive) | -0.694 (inactive) | -0.755 (inactive) | 0.835 (inactive) | 0.0247 (inactive) | 0.456 (inactive) | 0.176 (inactive) | -1.34 | 0.162 |
| [N-]=[N+]=NCc1ccccc1[C@@H]1OC(c2ccc(OCCCO)cc2)=N[C@]1(Cc1ccccc1N=[N+]=[N-])C(=O)N1CCCCC1 | -0.135 | -0.843 | 0.461 | -2.31 | -3.75 | 0.913 | -0.922 (inactive) | -1.19 | -2.04 | -0.484 (inactive) | 0.56 | -0.139 (inactive) | -1.98 (inactive) | 0.303 (inactive) | 0.327 (inactive) | 1.09 (inactive) | -0.0949 (inactive) | 0.599 (inactive) | -2.88 | 0.172 |
